Molecules are shown by their SMILES. A number with no mark means an inactive call. The source made the active and inactive calls. Calls come from the whole dose curve; as a rule, active = well fitted curve in the direction sought with a large enough effect; inactive = no such curve, though single readings can be large or run the other way.

A short description of the experiment: qHTS profiling of inhibitors of Plasmodium falciparum (3D7) proliferation (acoustic dispense). The following applies: P. falciparum 3D7 in erythrocytes, SYBR Green, 72 h; series mostly up to 49.8 µM. From the text:
Plasmodium falciparum is a virulent malarial parasite that kills 1-2 million people worldwide each year. Transmitted by mosquitoes, the sporozoite form of the parasite enters the blood stream to infect hepatocytes, where they become merozoites that infect red blood cells (erythrocytes). Within erythrocytes, merozoites begin a […] cycle of growth and division, after which the parasite is released to infect new red blood cells. Gametocytes, which form within erythrocytes as well, circulate in the bloodstream and are ingested by the mosquito, thereby completing the life cycle. To profile malarial isolates for differential chemical responses and to identify inhibitors of malarial growth, an assay that measures P. falciparum growth and replication within erythrocytes was employed. This assay uses a DNA binding fluorescent dye (SYBR Green) to detect parasite DNA following cell lysis. Because mature erythrocytes lack DNA, only Plasmodium-derived DNA is detected.
The SYBR Green viability assay was adapted from a method described previously (Plouffe et al., 2008). For screening 3 ul culture medium was dispensed into 1536 well black clear bottom plates (Aurora Biotechnologies) using a Multidrop Combi (Thermo Fisher Scientific Inc.), 23 nL of compounds in DMSO were added by an acoustic dispenser (EDC Biosystems), and 5 ul of erythrocytes infected with P. falciparum (0.3% parasitemia, 2.5% hematocrit final concentration) were added. The plates were incubated at 37 C in a humidified incubator in 5% CO2 for 72 h, and 2 ul lysis buffer (20 mM Tris HCl, 10 mM EDTA, 0.16% saponin, 1.6% triton X, 10X SYBR Green I supplied as 10,000X […] by Invitrogen) was added to each well. The plates were mixed for 25 sec with gentle shaking and incubated overnight at room temperature in the dark. The following morning, fluorescence intensity at 485(14) nm excitation and 535(25) nm emission wavelengths was measured on an EnVision (Perkin Elmer) plate reader. Plate reads were normalized relative to the control inhibitor (0.29 uM artemisinin) and vehicle (DMSO) wells present on each plate and then corrected by an algorithm using vehicle-only control plates at the beginning and end of the compound plate stack.
For the compound `CC(=O)N(O)CCCP(=O)(O)O`, the outcome was inactive. Still for that read-out and setting: the same measure for `CO[C@H]1CCC(O[C@H]2C[C@H]([C@]3(C)CC[C@]4(C[C@H](O)[C@@H](C)[C@@H]([C@@H](C)C=C(C)C(=O)[C@H](C)C[C@H](C)C(=O)O)O4)O3)O[C@]3(O[C@@H]([C@H]4O[C@@](O)(CO)[C@H](C)C[C@H]4C)C[C@H]3C)[C@H]2C)O[C@H]1C` (stereo not given in full): “inactive”. `CC(=Cc1csc(C)n1)[C@@H]1C[C@H]2O[C@@H]2CCC[C@H](C)[C@@H](O)[C@@H](C)C(=O)C(C)(C)[C@@H](O)CC(=O)O1`: the outcome was inactive.

Consider `C[C@H]1CCCC=CC2C[C@H](O)C[C@@H]2[C@H](O)C=CC(=O)O1` (stereo not given in full), for which the outcome was inactive.

Regarding `CC(=O)Nc1nnc(S(N)(=O)=O)s1`, the compound was called inactive. Consider `C[C@]12O[C@H](C[C@@]1(O)C(=O)O)n1c3ccccc3c3c4c(c5c6ccccc6n2c5c31)CNC4=O`, for which the activity change was 0.751% [at 4.15 µM].

As to `CC(C)(N)CNC(=O)CC1CCC2(CC1)OOC1(O2)C2CC3CC(C2)CC1C3` (stereo not given), the compound was classed as inactive. The same measure, in the same setting: the same measure for `COC1=CC(C)=C[C@@H](C)[C@@H](O)[C@@H](C)CC(C)=CC=C[C@H](OC)[C@H]([C@@H](C)[C@@H](O)[C@H](C)[C@@]2(O)C[C@@H](O)[C@H](C)[C@@H](C(C)C)O2)OC1=O`: “inactive”. For the compound `O=c1[nH]c2ccc(Cl)cc2c(N[C@@H]2CN3CCC2CC3)c1-c1nc2ccccc2[nH]1`, the call was inactive. On the same count and under the same terms, for `O=C(C[C@@H]1NCCC[C@@H]1O)Cn1cnc2ccccc2c1=O` the value was “inactive”; for `C[C@@H]1C[C@@H]([C@H](O)CC2CC(=O)NC(=O)C2)C(=O)[C@@H](C)C1`, “inactive”; for `CN1C(=O)C[C@H](C(=O)N[C@@H](Cc2cnc[nH]2)C(=O)N2CCC[C@@H]2C(N)=O)NC1=O`, “inactive”. On the same count and under the same terms, the same measure for `COC(=O)[C@@]1(OC)C[C@@H]2O[C@@]1(C)n1c3ccccc3c3c4c(c5c6ccccc6n2c5c31)C(=O)N(C)C4`: “inactive”; for `CC=C(C)C(=O)N[C@@H](c1ccccc1)[C@@H](O)C(=O)O[C@H]1C[C@@]2(O)[C@@H](OC(=O)c3ccccc3)[C@@H]3[C@]4(OC(C)=O)CO[C@@H]4C[C@H](O)[C@@]3(C)C(=O)[C@H](OC(C)=O)C(=C1C)C2(C)C`: “inactive”. Same read-out and setting: the same measure for `CC1=C(O)C(=O)C=C2C1=CC=C1[C@@]2(C)CC[C@@]2(C)[C@@H]3C[C@](C)(C(=O)O)CC[C@]3(C)CC[C@]12C`: “inactive”.

The values above are taken from PubChem BioAssay AID743364 (National Center for Advancing Translational Sciences (NCATS), 2014).
